Bioassay records: PubChem, several laboratories
HIV RNase H inh-1: blocks HIV-1 RNase H cleavage of RNA/DNA duplex | P04585 | RT-RNase H RNA/DNA duplex cleavage, fluorescence | inhibition, % at 10 µM | actives 1.9% (n = 65,000); in the data active = inhibition above about 50%
RmlC RmlD mix: mixture blocks RmlC and RmlD coupled enzyme activity. inhibition, % at 5.5 µM. RmlC/RmlD coupled enzyme inhibition, 384-well mixture HTS. actives 0.39% (n = 110,000); in the data active = inhibition above about 30%, passing the limit was not always enough; inconclusive = no clear call, values can overlap the other calls
HIV RNase H inh-2: confirmation of HIV-1 reverse transcriptase RNase H inhibitors; actives 39% (n = 1,000); Recombinant RT RNase H, fluorescent RNA/DNA duplex cleavage; inhibition, % at 10 µM; shares compounds with HIV RNase H inh-1; AID 651; in the data active = inhibition above about 48%; inconclusive = no clear call, values can overlap the other calls
Numbers stand for hits; - = inactive; ? = inconclusive; . = no result given. The entries come from a sample that favours hits as a whole.

SMILES | HIV RNase H inh-1 | RmlC RmlD mix | HIV RNase H inh-2
c1ccc2sc(SN3CCOCC3)nc2c1 | 79 | - | -
COc1cccc(-c2ccc(-c3noc(-c4ccccc4F)n3)c(OC)n2)c1 | - | - | .
COc1ccc(NC(=O)c2nc[nH]c2C(=O)Nc2ccccc2C)cc1 | - | - | .
CCOC(=O)CSc1nc2ccc(N3CCOCC3)cc2c(=O)n1Cc1ccccc1 | . | - | .
CCCOc1ccc(N2C(=O)C3ON(c4ccccc4)C(CCC)C3C2=O)cc1 (stereo unspecified) | . | - | .
Cc1cc(C(=O)CSc2nnnn2-c2ccccc2)c(C)n1CC1CCCO1 (stereo unspecified) | - | - | .
O=S(=O)(c1ccc(S(=O)(=O)N2CCN(C/C=C/c3ccccc3)CC2)cc1)N1CCCC1 | 59 | - | 56
O=C(O)c1cc(-c2ccco2)nc2ccc(Br)cc12 | 78 | - | -
Cc1nc2c(sc3nc4c(cc32)COC(C)(C)C4)c(=O)n1Cc1ccccc1 | . | - | .
O=C(CCCn1c(SCC(=O)c2ccc(O)c(O)c2)nc2ccccc2c1=O)NCC1CCCO1 (stereo unspecified) | 95 | - | 71
COc1cc(OC)c(C2C(C#N)=C(N)OC3=C2C(=O)CC(C)C3)cc1OC (stereo unspecified) | - | - | .
COc1ccccc1-c1cc(C(=O)N2CCN(c3ccc(F)cc3)CC2)no1 | 72 | - | -
COc1ccc(Cc2nc(-c3cccs3)no2)cc1OC | 72 | - | -
CCOc1ccccc1NC(=O)c1nc[nH]c1C(=O)Nc1ccccc1OCC | 84 | - | ?
O=C(CCCn1c(SCC(=O)NC2CCCCC2)nc2ccccc2c1=O)NCC1CCCO1 (stereo unspecified) | - | - | .
CC(=O)C1=C(C)NC(SCC(=O)c2ccc(F)cc2)=C(C#N)C1c1ccco1 (stereo unspecified) | - | - | .
Cn1c(=O)[nH]c(=O)c2c1nc(N1CCCCC1)n2CCSc1ncccn1 | - | . | .
CSc1nc2ccc(NC(=O)CSc3nnc(N)s3)cc2s1 | . | - | .
O=C1C(Cl)=C(N2CCOCC2)C(=O)N1c1ccccc1Cl | 70 | - | -
CCCCN1CCCC1CNC(=O)c1cc(C#N)c2ccccc2c1OC (stereo unspecified) | . | - | .
Cc1cccc(NC(=O)Cn2c(C)c(C#N)c3ccccc32)c1C | 72 | - | 63
Cc1cc(OCC(=O)N(C)C)c2c(-c3ccccc3)cc(=O)oc2c1 | - | - | .
CN(C(=O)C1CCOC1)c1nnc(-c2ccccn2)s1 (stereo unspecified) | - | - | .
CCN(CC(=O)Nc1ccc([N+](=O)[O-])cc1OC)c1ccccc1 | . | - | .
Cn1cc(C(=O)c2ccc(Cl)cc2)cc1-c1nc2ccccc2n1C | - | - | .
SMILES | HIV RNase H inh-1 | RmlC RmlD mix | HIV RNase H inh-2
COCCn1nnnc1CN1CCC(Cc2ccccc2)CC1 | - | - | .
COc1ccc(N2CCN(Cc3cc(=O)oc4cc(-c5ccccc5)c(O)cc34)CC2)cc1 | 92 | - | 69
Cc1ccccc1-c1nn2c(-c3ccccc3)nnc2s1 | - | - | .
O=C(O)c1ccc2[nH]c3c(c2c1)CSCC3 | 66 | - | -
COc1ccc2cc3cc(C(=O)Nc4ccccc4N4CCN(C)CC4)oc3nc2c1 | - | - | .
COc1c(Cl)cc(C(=O)Nc2ccccc2C(=O)O)cc1Cl | . | - | .
COC(=O)c1ccccc1NC(=O)c1sc(N)nc1C | - | - | .
Cc1nc(C)c(C(=O)Nc2nc3c(C)cccc3s2)o1 | 86 | - | 68
COc1ccc(-c2cc(C(=O)N3CCN(c4ccccc4)CC3)no2)cc1OC | . | - | .
CCOC(=O)c1sc(NC(=O)CSc2nnc3c4ccccc4n(CC)c3n2)nc1C | 74 | . | -
COc1ccc(N2CCN(Cc3cc(=O)oc4cc(C)c(Cl)cc34)CC2)cc1 | - | - | .
c1ccc(Cc2nn3c(COc4ccccc4)nnc3s2)cc1 | 93 | - | 64
Cc1ccc(C2CC(=O)NC(SCCC(C)C)=C2C#N)cc1 (stereo unspecified) | 65 | - | -
CCc1cccc(CC)c1NC(=O)C1CC(=O)N(c2ccc3c(c2)OCCO3)C1 (stereo unspecified) | . | - | .
Cc1nn(Cc2ccc(Cl)cc2Cl)c(C)c1NC(=O)NC12CC3CC(CC(C3)C1)C2 | . | - | .
CNC(=O)c1c(N)sc2c1CCCCC2 | 84 | - | ?
COCC(=O)N(C)c1nnc(-c2ccc([N+](=O)[O-])cc2)s1 | . | - | .
COC(C[C@H]1O[C@H]1[C@@H](O)[C@@H](C)OCc1ccccc1)OC | . | - | .
COc1ccccc1CN1CC(C(=O)NCc2cccnc2)CC1=O (stereo unspecified) | - | - | .
Cc1nc2ccccc2c(=O)n1NC(=O)c1ccc(F)cc1Cl | - | - | .
c1ccc2c(c1)nnn2Cc1nnc2sc(-c3ccncc3)nn12 | 75 | - | 70
COC/C=C/C1=CC2=CC(=O)C(C)(OC(=O)c3cnc4ccccc4n3)C(=O)C2=CN1C1CCCC1 (stereo unspecified) | . | - | .
C=C1CCN(C(C)C(=O)O)S(=O)(=O)c2ccccc21 (stereo unspecified) | . | - | .
CCCCN(CCCC)CCNC(=O)Cc1nc2c(c(=O)[nH]c(=O)n2C)n1C | - | - | .
Cc1cc(C)nc(Nc2ccc(N3CCOCC3)cc2)n1 | - | - | .
SMILES | HIV RNase H inh-1 | RmlC RmlD mix | HIV RNase H inh-2
Cc1cccn2c(=O)c3cc(C(=O)NCc4ccco4)c(=N)n(CCOCCO)c3nc12 | - | - | .
c1ccc(Cc2nnc3sc(-c4ccc5c(c4)OCO5)nn23)cc1 | 85 | - | -
COc1cc(-c2nc3cnccn3c2Nc2ccc(C)cc2)ccc1O | . | - | .
O=C(OCC(=O)N1CCN(C(=O)c2ccco2)CC1)c1cc(-c2ccc(Cl)c(Cl)c2Cl)nc2ccccc12 | . | - | .
C/C=C/Cn1c(SC)nc2c1c(=O)[nH]c(=O)n2C | 77 | - | ?
COC(=O)c1ccccc1NC(=O)c1sc(=S)n(C)c1N | 87 | - | 74
COc1ccc(-c2ccc(SCC(=O)N3CCOCC3)nn2)cc1OC | - | - | .
O=C(Nc1sc2c(c1C(=O)O)CCC2)c1ccco1 | . | - | .
Cc1ccc(NC(=O)Cn2nnc(C(=O)Nc3ccc(C)c(C)c3)c2N)cc1 | 67 | - | 59
Nc1sc2c(c1C(=O)NC1CCS(=O)(=O)C1)CCC2 (stereo unspecified) | 66 | - | 74
c1ccc(Cc2nnc3sc(-c4cccs4)nn23)cc1 | 85 | - | -
N#Cc1c(NC(=O)c2ccncc2)sc2c1CCC2 | 64 | - | -
OC(COc1ccc2cc(Br)ccc2c1)CN1CCOCC1 (stereo unspecified) | . | - | .
CCOC(=O)c1cnn2c(C(F)(F)F)cc(-c3ccccc3)nc12 | - | - | .
COc1cc(-c2cc(C(=O)O)c3cc4c(cc3n2)OCCO4)cc(OC)c1OC | . | - | .
Cc1ccc(N=c2ssnc2Cl)cc1 | . | - | .
O=C(Nc1ccc2nc(-c3ccc(Br)o3)[nH]c2c1)c1cccs1 | 71 | - | -
COc1ccc(Nc2ccc3nnc(-c4ccc(Br)cc4)n3n2)cc1 | . | - | .
CC1(C)CCC23CC[C@]4(C)C(OC2=O)(C3C1)[C@H]1O[C@H]1C1[C@@]2(C)CC[C@@H](O)C(C)(C)C2CC[C@]14C (stereo partly specified) | . | - | .
O=C(Oc1ccc(-c2cnc3ccccc3n2)cc1)c1ccco1 | 73 | - | ?
Cc1ccccc1OCC(O)Cn1c(NCc2ccccc2)nc2c1c(=O)[nH]c(=O)n2C (stereo unspecified) | . | - | .
